Measured values reported in PubChem BioAssay (Tox21).
Results filed as inconclusive are left out. Active and inactive are the calls of the source. Unless noted, calls come from the whole dose curve.

system: not listed separately; test: Nuclear factor erythroid 2-related factor 2/antioxidant responsive element (Nrf2/ARE) small molecule agonists: qHTS cell viability counter screen in human keratinocytes (AID 1919968; active = well fitted cell-killing curve with a large enough effect in the repeat runs; note: nearly all actives have a fitted effect of over 55% in size; note: potency is the fitted concentration of half-maximal effect); details: KeratinoSens HaCaT ARE cells viability, CellTiter-Fluor, 24 h; series mostly up to 92.4 µM; activity change, negative = cytotoxicity: at the top concentration
In short: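 Fluorescence read-out from CellTiter-Fluor after 1 h at 37 C. Wells held HaCaT-derived ARE-luciferase reporter cells (1,500/well) treated 23 h with DMSO-dissolved compounds. Run in the same wells as the luciferase agonist read.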
% is set by controls: 0 for no effect and ±100 for the full control effect.

Compound	activity change, negative = cytotoxicity	Potency
CC1CCC(CO)CC1 (stereo not given)	-0.315% (inactive)	–
Cc1c[nH]c(=S)[nH]c1=O	0.226% (inactive)	–
CC(=O)OC1C2(C)CCC(C2)C1(C)C (stereo not given)	4.31% (inactive)	–
COP(=O)(OC)OC(c1ccc(Cl)cc1)P(=O)(OC)OC (stereo not given)	-0.639% [at 42.5 µM] (inactive)	–
CCC(Cl)CC(Cl)C(Cl)C(Cl)C(Cl)C(C)Cl (stereo not given)	2.55% [at 19 µM] (inactive)	–
O=C(O)c1ccc(S(=O)(=O)O)cc1C(=O)O	0.944% (inactive)	–
CCCOC(=O)CCCCC(=O)OCCC	-6.17% (inactive)	–
CCCCCCC[N+](CC)(CC)CCCCc1ccc(Cl)cc1	-14.7% [at 42.5 µM] (inactive)	–
O=C1CCCCCCCCCCCC(=O)OCCO1	1.26% (inactive)	–
CCCCCCCCCCl	-6.49% (inactive)	–
CC(C)CCCCCCOC(=O)C1CCCCC1C(=O)OCCCCCCC(C)C (stereo not given)	4.84% (inactive)	–
O=S(=O)(O)c1cc(O)c2ccc(Nc3ccccc3)cc2c1	-0.0772% (inactive)	–
SC1CCCC1	1.37% (inactive)	–
N#CCCN(CCO)CCO	7.11% (inactive)	–
CC(C)O.CC(C)O.CCOC(=O)/C=C(\C)O.CCOC(=O)/C=C(\C)O.[Ti]	3.55% (inactive)	–
Cn1cc(C(=O)[C@@H]2CCc3nc[nH]c3C2)c2ccccc21	0.822% [at 42.5 µM] (inactive)	–
CC1=C(O)C(=O)CO1	-1.23% (inactive)	–
Cc1ccc2ccc3cccc4ccc1c2c34	7.23% (inactive)	–
O=C(OCC(COC(=O)c1cccnc1)(COC(=O)c1cccnc1)COC(=O)c1cccnc1)c1cccnc1	11.1% [at 42.5 µM] (inactive)	–
NC(=O)N(O)[C@@H]1COc2cc(OCc3ccccc3)ccc21	2.44% (inactive)	–

Compound	activity change, negative = cytotoxicity	Potency
CN1C(CSCC(F)(F)F)Nc2cc(Cl)c(S(N)(=O)=O)cc2S1(=O)=O (stereo not given)	-9.83% [at 42.5 µM] (inactive)	–
Nc1ccc2cc(S(=O)(=O)O)cc(O)c2c1N=Nc1ccccc1C(F)(F)F	-23.4% (inactive)	–
CC[C@H](C)C(=O)O[C@H]1C[C@H](O)C=C2C=C[C@H](C)[C@H](CC[C@@H](O)C[C@@H](O)CC(=O)O)[C@H]21	2.7% (inactive)	–
CCCCOCCOCCOCc1cc2c(cc1CCC)OCO2	14.8% [at 42.5 µM] (inactive)	–
CCCC(=O)O[C@]1(C(=O)COC(=O)CC)CC[C@H]2[C@@H]3CCC4=CC(=O)CC[C@]4(C)[C@H]3[C@@H](O)C[C@@]21C	-1.05% [at 19 µM] (inactive)	–
CCN1C=CN(C)C1C (stereo not given)	2.32% (inactive)	–
CC1CCC(=O)C1=O (stereo not given)	0.169% (inactive)	–
COc1ccc(CCN(C)CCCN2CCc3cc(OC)c(OC)cc3CC2=O)cc1OC	0.162% [at 42.5 µM] (inactive)	–
CSc1ccc(C=O)cc1	2.49% (inactive)	–
OCCC1CCCCN1 (stereo not given)	-6.46% (inactive)	–
C=C(C)C(=O)OCCOc1ccccc1	-5.06% (inactive)	–
OCCCCCCCCCCCCBr	-5.11% (inactive)	–
C/C=C/C=N/NC(=O)c1ccncc1	1.9% [at 42.5 µM] (inactive)	–
COc1ccc2cc1Oc1ccc(cc1)C[C@H]1c3c(cc4c(c3Oc3cc5c(cc3OC)CCN(C)[C@@H]5C2)OCO4)CCN1C	–	23.7 µM (active)
Cc1cc(O)c2c(O)c3c(O)cccc3cc2c1	-15.1% [at 42.5 µM] (inactive)	–
Cc1ncc([N+](=O)[O-])n1CC(O)CCl (stereo not given)	-3.21% [at 42.5 µM] (inactive)	–
Cc1c(N)cccc1N	-1.9% (inactive)	–
Oc1cccc(Nc2ccccc2)c1	-3.19% (inactive)	–
NNC(=O)OCc1ccccc1	1.39% (inactive)	–
C[C@@H]1C[C@H]2[C@@H]3C[C@H](F)C4=CC(=O)C=C[C@]4(C)[C@@]3(F)[C@@H](O)C[C@]2(C)[C@@]1(O)C(=O)CO	-7.38% [at 42.5 µM] (inactive)	–

target: Gonadotropin-releasing hormone receptor (Homo sapiens) (UniProt P30968); test: Human gonadotropin-releasing hormone receptor (GnRHR) small molecule agonists, calcium flux assay in GnRHR-HEK293 cells (AID 1920063); details: calcium flux fluorescence, agonist mode; series mostly up to 57.6 µM; activity change: at the top concentration; note: nearly all actives have a fitted effect of over 35% in size
Sequence (P30968 whole entry, looked up): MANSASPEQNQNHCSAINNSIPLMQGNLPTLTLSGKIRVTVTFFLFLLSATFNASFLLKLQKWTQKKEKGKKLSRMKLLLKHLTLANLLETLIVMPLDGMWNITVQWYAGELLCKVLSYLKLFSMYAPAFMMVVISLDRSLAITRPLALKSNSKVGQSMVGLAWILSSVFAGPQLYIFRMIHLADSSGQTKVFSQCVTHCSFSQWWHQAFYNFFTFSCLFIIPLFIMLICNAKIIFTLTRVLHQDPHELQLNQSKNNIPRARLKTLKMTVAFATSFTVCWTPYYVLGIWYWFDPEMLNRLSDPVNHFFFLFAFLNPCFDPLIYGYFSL
In short: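 Calcium-dye fluorescence, Ex/Em=480/540, recorded every 1 sec over 3 min after compound addition to GnRHR-HEK293 cells. Cells had been seeded 18 hours earlier and dye-loaded for 1 hour at 37 C. Fifteen concentrations, triplicates.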

Compound	activity change	Potency
CC1CCC(CO)CC1 (stereo not given)	-0.597% (inactive)	–
Cc1c[nH]c(=S)[nH]c1=O	-0.182% (inactive)	–
CC(=O)OC1C2(C)CCC(C2)C1(C)C (stereo not given)	0.0498% (inactive)	–
COP(=O)(OC)OC(c1ccc(Cl)cc1)P(=O)(OC)OC (stereo not given)	0.0721% [at 26.4 µM, hits give high values] (inactive)	–
CCC(Cl)CC(Cl)C(Cl)C(Cl)C(Cl)C(C)Cl (stereo not given)	-1.19% [at 11.8 µM, hits give high values] (inactive)	–
O=C(O)c1ccc(S(=O)(=O)O)cc1C(=O)O	-0.0324% (inactive)	–
CCCOC(=O)CCCCC(=O)OCCC	-0.0228% (inactive)	–
CCCCCCC[N+](CC)(CC)CCCCc1ccc(Cl)cc1	-0.261% [at 26.4 µM, hits give high values] (inactive)	–
O=C1CCCCCCCCCCCC(=O)OCCO1	19.7% (inactive)	–
CCCCCCCCCCl	0.387% (inactive)	–
CC(C)CCCCCCOC(=O)C1CCCCC1C(=O)OCCCCCCC(C)C (stereo not given)	2.67% (inactive)	–
O=S(=O)(O)c1cc(O)c2ccc(Nc3ccccc3)cc2c1	-1.55% (inactive)	–
SC1CCCC1	-1.35% (inactive)	–
N#CCCN(CCO)CCO	-1.71% (inactive)	–
CC(C)O.CC(C)O.CCOC(=O)/C=C(\C)O.CCOC(=O)/C=C(\C)O.[Ti]	-0.159% (inactive)	–
Cn1cc(C(=O)[C@@H]2CCc3nc[nH]c3C2)c2ccccc21	3.8% [at 26.4 µM, hits give high values] (inactive)	–
CC1=C(O)C(=O)CO1	-1.31% (inactive)	–
Cc1ccc2ccc3cccc4ccc1c2c34	1.4% (inactive)	–
O=C(OCC(COC(=O)c1cccnc1)(COC(=O)c1cccnc1)COC(=O)c1cccnc1)c1cccnc1	-0.227% [at 26.4 µM, hits give high values] (inactive)	–
NC(=O)N(O)[C@@H]1COc2cc(OCc3ccccc3)ccc21	0.414% (inactive)	–

Compound	activity change	Potency
CN1C(CSCC(F)(F)F)Nc2cc(Cl)c(S(N)(=O)=O)cc2S1(=O)=O (stereo not given)	-0.308% [at 26.4 µM, hits give high values] (inactive)	–
Nc1ccc2cc(S(=O)(=O)O)cc(O)c2c1N=Nc1ccccc1C(F)(F)F	0.288% (inactive)	–
CC[C@H](C)C(=O)O[C@H]1C[C@H](O)C=C2C=C[C@H](C)[C@H](CC[C@@H](O)C[C@@H](O)CC(=O)O)[C@H]21	-0.453% (inactive)	–
CCCCOCCOCCOCc1cc2c(cc1CCC)OCO2	–	inactive
CCCC(=O)O[C@]1(C(=O)COC(=O)CC)CC[C@H]2[C@@H]3CCC4=CC(=O)CC[C@]4(C)[C@H]3[C@@H](O)C[C@@]21C	1.71% [at 11.8 µM, hits give high values] (inactive)	–
CCN1C=CN(C)C1C (stereo not given)	1.49% (inactive)	–
CC1CCC(=O)C1=O (stereo not given)	1.26% (inactive)	–
COc1ccc(CCN(C)CCCN2CCc3cc(OC)c(OC)cc3CC2=O)cc1OC	-0.0896% [at 26.4 µM, hits give high values] (inactive)	–
CSc1ccc(C=O)cc1	-2.12% (inactive)	–
OCCC1CCCCN1 (stereo not given)	-0.181% (inactive)	–
C=C(C)C(=O)OCCOc1ccccc1	-0.365% (inactive)	–
OCCCCCCCCCCCCBr	-1.07% (inactive)	–
C/C=C/C=N/NC(=O)c1ccncc1	0.229% [at 26.4 µM, hits give high values] (inactive)	–
COc1ccc2cc1Oc1ccc(cc1)C[C@H]1c3c(cc4c(c3Oc3cc5c(cc3OC)CCN(C)[C@@H]5C2)OCO4)CCN1C	10.7% [at 26.4 µM, hits give high values] (inactive)	–
Cc1cc(O)c2c(O)c3c(O)cccc3cc2c1	-0.267% [at 26.4 µM, hits give high values] (inactive)	–
Cc1ncc([N+](=O)[O-])n1CC(O)CCl (stereo not given)	-0.148% [at 26.4 µM, hits give high values] (inactive)	–
Cc1c(N)cccc1N	4.8% (inactive)	–
Oc1cccc(Nc2ccccc2)c1	-2.81% (inactive)	–
NNC(=O)OCc1ccccc1	-0.0025% (inactive)	–
C[C@@H]1C[C@H]2[C@@H]3C[C@H](F)C4=CC(=O)C=C[C@]4(C)[C@@]3(F)[C@@H](O)C[C@]2(C)[C@@]1(O)C(=O)CO	0.0847% [at 26.4 µM, hits give high values] (inactive)	–
